Laboratory results as given in the OligoGym collection.

These sequences were tested against ZHX1 (assay: pooled miR-30 sensor sort-seq; sequence = guide strand). Details: shRNA.
Note: reference of the scale not given here.

Sequence	sensor-assay potency score (higher = more potent)
TTTTTTTACATATCTTGCCTGT	-0.102
TTGTATTAGATTCAGAAGCTGA	-0.592
TAAGTATACATTTACTACGTGA	-0.517
TTAAACTGAACATTTCTTCTAC	0.706
TTGCTCATTAAGAAACTTGTGC	-0.28

These sequences were tested against ZIC5 in the same assay as above. Details: shRNA.

Sequence	sensor-assay potency score (higher = more potent)
ATGAGTACGCTTGTGGATCTTG	-0.744
TGTATGAGTACGCTTGTGGATC	-1.35
TTGCAGATGAGCTCCTGCTTGA	-0.229
TCATCTTCAGTCTCAGAGGTGG	-0.487
TGAATCTTCATGTGCTTCCTCA	-0.349
TTGGTGGTGGTGTAGCCCGAGA	-1.57
TCGAATCTTGCAGTAGTAGGGC	0.408
TTTGTCACAGCCTCGAATCTTG	-0.0738
TAGTAGGGCTTGTCACTGGTGT	-0.153
TTGAGGTTGGTCACCTGAGGGG	-0.565
TGTCATATTCTGAAGCGGCTGG	0.253

The sequences below were run against ZKSCAN4 in the same assay as above. Details: shRNA.

Sequence	sensor-assay potency score (higher = more potent)
TTCAATAAGACTTCTATTCCGT	0.355
TTCCACAGTCTTCACATTCATA	-1.13
TTGACTGGAGGCAAGTCCCTGC	0.176
AACCTGGAGAACTCTATCGTGT	-0.756
TTTAGGTCCTACAACTTCCAGA	-0.127
TTCATGCTTGAACAGAGCCTTC	-1.41
TTTATCACCATGAATCCTCTGA	0.54
TAGTCTGTATTTCACCACCAAG	-1.77
TGAGCTGTGACTGAAGACCTTA	0.0781
TACCATTGCATCTTCTCTGCAG	0.382
TTCTGCTTTCTTTGTAACCTGC	-0.00454
TGAACTTTGAGCAAAACTCTTT	-0.0856

What follows are sequences tested against ZMAT2 in the same assay as above. Details: shRNA.

Sequence	sensor-assay potency score (higher = more potent)
TTCTTGTTGACCTCAAAACGTT	-0.905
TTTCTTGTACGCTTTGGCCTTT	-0.519
TTCTCTGATGTTTCTTTCCATT	-1.41
TTGGATTCCAAGTCCACCTTGT	0.567
AAAATCATAATCCTTCTGCTTC	-0.213
TTCTCTTTCTTGTACGCTTTGG	-0.566
TTTCTCTTTCTTGTACGCTTTG	-0.653
TTTATTGGGAACTCAGGTGGGC	0.402
TTCTTTTCTCTCTCTTCCGTGA	-0.461
TACCTCTGCAATCTGTGCCCTC	-0.418
TTCCTCAAAATCATAATCCTTC	0.481
